Test results from the supplement of paper PMC6089552.
In all, about 3,200 compounds went through this assay and about 300 (9.4%) showed activity. For the sample, actives were picked, then their nearest neighbours and some compounds at random.

Test system: A673/TR/shEF
Assay: cell viability (LOESS-normalised, relative to median of negative controls) (log2 ratio); higher = more viable cells (less compound effect), active = hit call of the paper (over 3 MAD below the median)
Details: treatment time: 72 h
How it was run: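 Doxycycline, present or absent from 24 h before compounds, was used to induce EWS-FLI1 shRNA knockdown in A673/TR/shEF Ewing sarcoma cells at 1,500 per well in 384-well plates. Cells then received library compounds at two or more concentrations, or DMSO controls, for three days. Viability was measured by CellTiter-Glo luminescence on an Envision reader, and per-plate LOESS correction, division by the negative-control median and log2 transformation followed.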

[1] = 0.25 µM, library screen: screen1, EWS-FLI1 expression: high (no doxycycline)
[2] = 0.25 µM, library screen: screen1, EWS-FLI1 expression: low (doxycycline-induced shRNA knockdown)
[3] = 2.5 µM, library screen: screen1, EWS-FLI1 expression: high (no doxycycline)
[4] = 2.5 µM, library screen: screen1, EWS-FLI1 expression: low (doxycycline-induced shRNA knockdown)
[5] = 0.103 µM, library screen: screen3, EWS-FLI1 expression: high (no doxycycline)
[6] = 0.103 µM, library screen: screen3, EWS-FLI1 expression: low (doxycycline-induced shRNA knockdown)
[7] = 0.308 µM, library screen: screen3, EWS-FLI1 expression: high (no doxycycline)
[8] = 0.308 µM, library screen: screen3, EWS-FLI1 expression: low (doxycycline-induced shRNA knockdown)
[9] = 0.926 µM, library screen: screen3, EWS-FLI1 expression: high (no doxycycline)
[10] = 0.926 µM, library screen: screen3, EWS-FLI1 expression: low (doxycycline-induced shRNA knockdown)
[11] = 2.8 µM, library screen: screen3, EWS-FLI1 expression: high (no doxycycline)
[12] = 2.8 µM, library screen: screen3, EWS-FLI1 expression: low (doxycycline-induced shRNA knockdown)
[13] = 8.3 µM, library screen: screen3, EWS-FLI1 expression: high (no doxycycline)
[14] = 8.3 µM, library screen: screen3, EWS-FLI1 expression: low (doxycycline-induced shRNA knockdown)
[15] = 25 µM, library screen: screen3, EWS-FLI1 expression: high (no doxycycline)
[16] = 25 µM, library screen: screen3, EWS-FLI1 expression: low (doxycycline-induced shRNA knockdown)

Measured: cell viability (log2)

Clc1ccc(CSC(Cn2ccnc2)c2ccc(Cl)cc2Cl)cc1 (centres undefined)
inactive: [1] 0.0547 | [2] -0.0713 | [3] 0.0724 | [4] -0.143

CSCCC(NC=O)C(=O)NC(CC(C)C)C(=O)NC(Cc1ccccc1)C(=O)O (centres undefined)
inactive: [1] 0.0125 | [2] 0.0891 | [3] 0.0974 | [4] 0.0808

Cn1cncc1[C@@](N)(c1ccc(Cl)cc1)c1ccc2c(c1)c(-c1cccc(Cl)c1)cc(=O)n2C
active: [7] -0.29 | [9] -0.324 | [11] -0.403 | [12] -0.128 | [13] -0.472 | [14] -0.135 | [15] -0.511 | [16] -0.303
inactive: [5] -0.139 | [6] -0.0373 | [8] -0.0603 | [10] -0.0604

COc1ccccc1C1NC(=S)NC(C)=C1C(=O)Nc1cccc(Cl)c1 (centres undefined)
inactive: [1] 0.0961 | [2] 0.101 | [3] 0.0795 | [4] 0.0861

O=C(O)C(O)C(O)(Cc1ccc(O)cc1)C(=O)O (centres undefined)
inactive: [1] 0.147 | [2] 0.0709 | [3] 0.147 | [4] 0.089

C[C@@H]1CC[C@@]2(OC1)O[C@H]1C[C@H]3[C@@H]4CC[C@H]5C[C@@H](O)CC[C@]5(C)[C@H]4C[C@@H](O)[C@]3(C)[C@H]1[C@@H]2C
inactive: [1] 0.0822 | [2] 0.0668 | [3] 0.111 | [4] 0.136

COc1ccccc1C=CC(=O)O
inactive: [1] 0.0113 | [2] -0.0457 | [3] 0.102 | [4] 0.0515

O=C1C=CC(=C(c2ccc(O)cc2)c2ccc(O)cc2)C=C1
inactive: [1] 0.083 | [2] 0.0465 | [3] 0.0975 | [4] 0.0767

CN(C)c1ccc(C(=C2C=CC(=[N+](C)C)C=C2)c2ccc(N(C)C)cc2)cc1
inactive: [5] 0.0956 | [6] -0.0594 | [1] 0.105 | [2] 0.00922 | [7] 0.0542 | [8] 0.0588 | [9] 0.098 | [10] 0.0226 | [3] 0.0691 | [4] 0.106
active: [11] -0.295 | [12] -0.547 | [13] -2.54 | [14] -1.19 | [15] -4.26 | [16] -1.87

COc1ccc(-c2cc(=O)c3c(OC)cc(OC)cc3o2)cc1
inactive: [1] 0.0279 | [2] 0.0681 | [3] 0.0807 | [4] 0.22

CC(=O)Oc1cc(C)c2c(c1C(OC(C)=O)OC(C)=O)Oc1c(c(C)c(OC(C)=O)c3c1C(OC(C)=O)OC3=O)OC2=O (centres undefined)
inactive: [1] 0.0407 | [2] 0.0968 | [3] 0.0425 | [4] 0.133

CC1(C)CC[C@]2(C)CC[C@]3(C)C(=CC[C@@H]4[C@@]5(C)CC[C@H](O)C(C)(C)[C@@H]5CC[C@]43C)[C@@H]2C1
inactive: [1] 0.0903 | [2] 0.0065 | [3] 0.1 | [4] 0.118

COC1=C[C@@H](C)[C@@H]2C[C@H]3OC(=O)C[C@H]4C(C)=C(OC)C(=O)[C@H]([C@@]2(C)C1=O)[C@@]34C
inactive: [1] 0.0742 | [2] 0.006 | [3] 0.146 | [4] 0.0264

Cc1ccc(C(=O)Nc2ccc(CN3CCN(C)CC3)c(C(F)(F)F)c2)cc1C#Cc1cnc2cccnn12
active: [9] -0.202 | [11] -0.252 | [13] -0.655 | [14] -0.442 | [15] -1.59 | [16] -1.35
0.218: [10]
inactive: [5] -0.0141 | [6] 0.111 | [7] -0.0138 | [8] 0.169 | [12] 0.093

CC(C)c1c(O)ccc2c1CCC1[C@@](C)(C(=O)O)CCC[C@]21C (some centres undefined)
inactive: [1] 0.0397 | [2] 0.152 | [3] 0.0988 | [4] 0.234

C=C(C)/C=C1/C=CC(=O)C(C)=C1
inactive: [1] 0.0888 | [2] 0.0664 | [3] 0.0231 | [4] 0.158

CCCCOc1ccc(CC(=O)NO)cc1
inactive: [1] 0.0397 | [2] 0.0519 | [3] 0.124 | [4] 0.116

CCCSc1ccc2nc(NC(=O)OC)[nH]c2c1
inactive: 0.025 µM, library screen: screen2, EWS-FLI1 expression: high (no doxycycline) 0.0864 | 0.025 µM, library screen: screen2, EWS-FLI1 expression: low (doxycycline-induced shRNA knockdown) 0.0115 | [5] 0.197 | [6] -0.0327 | [2] -0.0499 | 0.25 µM, library screen: screen2, EWS-FLI1 expression: high (no doxycycline) 0.0348 | 0.25 µM, library screen: screen2, EWS-FLI1 expression: low (doxycycline-induced shRNA knockdown) 0.051 | [7] 0.0506 | [8] 0.123 | [9] 0.0609 | [10] 0.0788 | 2.5 µM, library screen: screen2, EWS-FLI1 expression: high (no doxycycline) 0.158 | 2.5 µM, library screen: screen2, EWS-FLI1 expression: low (doxycycline-induced shRNA knockdown) 0.0631 | [12] 0.00738
active: [1] -0.206 | [3] -1.99 | [4] -1.04 | [11] -0.524 | [13] -1.81 | [14] -0.886 | 25 µM, library screen: screen2, EWS-FLI1 expression: high (no doxycycline) -1.74 | 25 µM, library screen: screen2, EWS-FLI1 expression: low (doxycycline-induced shRNA knockdown) -0.157 | [15] -2.99 | [16] -1.16

CCCOc1ccc2nc(NC(=O)OC)[nH]c2c1
active: [3] -0.659
inactive: [1] 0.0532 | [2] 0.106 | [4] -0.0137
